This is an account of results in PubChem BioAssay AID1347385 (Zoeller Lab, School of Medicine, Boston University, 2020).

The structures appear in SMILES notation. Among all 20,000 compounds or so, about 85 (0.4%) were called active. The sample holds actives, similar compounds and a random draw of the others, so the mix is not that of the screen.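 The calls were made as follows: active = cell survival signal 2 SD away from solvent-only control wells, confirmed on one or two retests; inactive = the rest.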

The assay can be described thus: phospholipid synthesis inhibitors, CHO cells, primary screen, ZR-82 cells, Enamine library, screen 3 (AID 1347385).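 Also: 3 h compound exposure then viability read about one day after UV.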 The conditions noted are these: ZR-82 CHO cells, pyrene fatty acid UV survival, CellTiter Blue, peroxisome-deficient CHO-K1 mutant line, plus DGAT-1, DGAT-2 and ACAT inhibitors; at 10 µM unless noted.
`CCOc1cc(C)c(S(=O)(=O)N2CCCC2)cc1C(C)C`: the result was inactive.
Regarding `O=C1NC(c2ccc3ncccc3c2)C(C(=O)c2cccnc2)C(O)(C(F)(F)F)N1` (stereo not drawn), the outcome was inactive.
The result for `NC=C(S(=O)(=O)c1ccc(Cl)cc1)S(=O)(=O)c1ccc(Cl)cc1` reads “inactive”.
The result for `CN(C(=O)COC(=O)CN1C(=O)NC2(CCCC2)C1=O)C1CCCCC1` reads “inactive”.
The result for `Cc1nc2sc3c(c2c2nnnn12)CCCC3` reads “inactive”.
With `NC1=NC(c2c(Cl)cccc2Cl)n2c(nc3ccccc32)N1` (stereo not drawn), the result was inactive.
The result for `Cc1cc(C)nc(N/N=C/c2ccncc2)n1` reads “inactive [setting not given]”.
On to `CCOC(=O)c1c(N)sc2c1CCCS2`, for which the result was inactive.
The result for `COC(CNc1ncnc2sc3c(c12)CCC3)OC` reads “inactive”.
To `COc1cc(/C=N/OCc2ccc([N+](=O)[O-])cc2)ccc1OC(F)F` belongs “inactive [setting not given]”; to `FC(F)(F)c1ccc(Oc2ccc(Cl)c3cccnc23)nc1`, “inactive”.
As to `O=C(COc1ncnc2sc3c(c12)CCC3)c1ccc(Cl)s1`, the result was inactive.
Consider `Fc1ccc(-n2c(-c3ccc(Cl)cc3Cl)n[nH]c2=S)cc1Cl`, for which the result was inactive.
For `O=C(NC(O)C(Cl)(Cl)Cl)C12CC3CC(CC(C3)C1)C2` (stereo not drawn), the result was inactive.
To `O=[N+]([O-])c1cc(CN2CCOCC2)c2c(c1)OCOC2` belongs “inactive”; to `Clc1ccc2nc(N/N=C/c3cccc4nccnc34)nc(-c3ccccc3)c2c1`, “inactive [setting not given]”.
To `O=C(CSc1ncnc2sc3c(c12)CCC3)N1CCCCC1` belongs “inactive”; to `C=CCN1C(=O)/C(=C/c2c(NC3CC(C)(C)NC(C)(C)C3)nc3ccc(C)cn3c2=O)SC1=S`, “inactive”.
To `COc1cc(NC(=S)Nc2ccc(SC(F)F)cc2)cc(OC)c1OC` belongs “inactive”; to `O=c1c2c3c(sc2[nH]c(=S)n1C1CCCC1)CCC3`, “inactive”; to `S=C(Nc1ccc(Cl)c(Cl)c1)NC12CC3CC(CC(C3)C1)C2`, “inactive”.
`O=C(OCc1cc([N+](=O)[O-])cc2c1OCOC2)C1CCC1`: the result was inactive.
`Cc1ccc(C)c(C2C3=C(CC(C)(C)CC3=O)Nc3nc(-c4cccnc4)nn32)c1` (stereo not drawn): the outcome was inactive.
The result for `Cc1noc(C)c1S(=O)(=O)Nc1ccc(NS(=O)(=O)c2ccc3c(c2)OCCCO3)cc1` reads “inactive”; that for `CCNc1n[nH]c(=S)s1`, “inactive”.
The result for `Clc1cc(Cl)c(N/N=C/c2cn(-c3ccccc3)nc2-c2cc3ccccc3o2)c(Cl)c1` reads “inactive [setting not given]”.
The result for `CCN(CC)c1ccc([P+](CC)(c2ccc(N(CC)CC)cc2)c2ccc(N(CC)CC)cc2)cc1` reads “inactive”; that for `CC(=O)c1c(C)[nH]c(C(=O)OCC(=O)c2cc(C)n(CC3CCCO3)c2C)c1C` (stereo not drawn), “inactive”.
As to `O=S(=O)(Oc1cccc2cccnc12)c1ccc2ccccc2c1`, the outcome was inactive.
To `S=c1n(CN2CCOCC2)nc(Cc2cccs2)n1C1CCCCC1` belongs “inactive”; to `NC1=NC(=O)/C(=C\c2ccc3c(c2)OCO3)S1`, “inactive”; to `FC(F)(F)C(=NCc1ccco1)NC1(C(Cl)(Cl)Cl)Oc2ccccc2O1`, “inactive”.
The result for `O=c1c(Cl)c(N2CCCC2)cnn1-c1ccccc1` reads “inactive”; that for `O=C1NNS(=O)(=O)c2ccccc21`, “inactive”.
As for `S=C(N=P(c1ccccc1)(N1CCOCC1)N1CCOCC1)NCc1cn2ccccc2n1`, the result was inactive.
To `O=S1(=O)CCC(NC2CCCCC2)C1` (stereo not drawn) belongs “inactive”; to `CCSc1nnc(SCC(=O)c2c(N)n(CC(C)C)c(=O)n(C)c2=O)s1`, “inactive”; to `Cn1c(C(F)(F)F)nn(CN2CCN(c3cccc(C(F)(F)F)c3)CC2)c1=S`, “inactive”.
The result for `CCOC(=O)c1sc2nc(C(C)Sc3ncnc4sc5c(c34)CCC5)[nH]c(=O)c2c1C` (stereo not drawn) reads “inactive”; that for `O=C1OCC(CO)(CO)N=C1NNc1ccc(I)cc1`, “inactive”; that for `O=C(Nc1ccccc1)NC(NC(=S)Nc1ccc(I)cc1)C(Cl)(Cl)Cl` (stereo not drawn), “inactive”.
The result for `CC(C)CN(C(=O)CSc1nncn1C)C1CCS(=O)(=O)C1` (stereo not drawn) reads “inactive”.
Regarding `CCN(CC)[P+](N)(c1nc2ccccc2n1C)N(CC)CC`, the outcome was inactive.
To `O=C1C=CC(=O)N1c1ccc(Br)cc1` belongs “inactive”; to `CN(C1CCCCC1)S(=O)(=O)c1ccc2c(c1)OCCCO2`, “inactive”.
To `CCCSc1nsc(N)n1` belongs “inactive”; to `Cc1cc(C=C2Sc3ccccc3N2C)cc(C)[n+]1CCCn1ccnc1`, “inactive”; to `O=S(=O)(c1ccc(Cl)c(N=C2SCCN2C2CCCCC2)c1)N1CCOCC1`, “inactive”.
Turning to `Cc1cc2ncn(Cc3ccc(C(C)C)cc3)c2cc1C`, the outcome was inactive.
The result for `O=C(CN1C(=O)NC2(CCCC2)C1=O)NC1CCSc2ccc(F)cc21` (stereo not drawn) reads “inactive”.
The result for `Fc1ccc(Cn2c3[n+](c4ccc(C(F)(F)F)cc42)CCCCC3)cc1` reads “inactive”; that for `O=S(=O)(Nc1cc(S(=O)(=O)N2CCOCC2)ccc1N1CCCC1)c1cccs1`, “inactive”.
Take `O=[N+]([O-])c1ccc(N=P(c2cccc3ccccc23)(c2cccc3ccccc23)N2CCOCC2)c(Br)c1`: the result was inactive.
The result for `Brc1ccc2nc(-n3nc4ccccc4n3)nc(-c3ccccc3)c2c1` reads “inactive”; that for `c1ccc(OCc2nc(-c3ccccn3)n[nH]2)cc1`, “inactive”; that for `CCCCn1c(N)c(N(Cc2ccco2)C(=O)Cn2cnnn2)c(=O)[nH]c1=O`, “inactive”.
As to `CCCN(CC1CC1)Cn1c(=S)sc2ccccc21`, the result was inactive.
The result for `O=S(=O)(Nc1ncccn1)c1ccc(NC(=S)Nc2cccnc2)cc1` reads “inactive”; that for `CC(Sc1nnc(-c2ccc(C(C)(C)C)cc2)o1)c1nnc(-c2ccc([N+](=O)[O-])cc2)o1` (stereo not drawn), “inactive”; that for `O=[N+]([O-])c1ccc(NC(=S)N=C2c3ccccc3CN2c2ccc(Cl)cc2)cc1`, “inactive”.
Turning to `C(=Nc1ccc2c(c1)OCO2)c1ccc2ncccc2c1`, the result was inactive.
The result for `S=C1NC(c2ccccc2)=NCN1N(c1ccccc1)c1ccccc1` reads “inactive”; that for `C=CCNS(=O)(=O)c1ccc2c(c1)OCCO2`, “inactive”.
To `CCOC(=O)Cc1n[nH]c(=S)n1C1CCCC1` belongs “inactive”.
As to `Clc1ccc(C=Nc2ccc3c(c2)OCO3)c(Cl)c1`, the outcome was inactive.
To `O=C1CCC(C(=O)OCC(=O)c2ccc(Br)s2)=NN1` belongs “inactive”; to `C=CCn1c(SCc2c(C)noc2C)nc2sc3c(c2c1=O)CCC(C)C3` (stereo not drawn), “inactive”.
As for `O=S(=O)(c1cc(Br)ccc1Br)N1CCCc2ccccc21`, the result was inactive.
The result for `O=C1CSC2=NCN(c3ccccc3)CN12` reads “inactive”; that for `Cc1ccc(-c2csc3nc(CSc4nnnn4C)[nH]c(=O)c23)s1`, “inactive”.
The result for `CCOC(=O)c1c(-c2ccc(C)o2)csc1N=Cc1c(O)[nH]c(=S)[nH]c1=O` reads “inactive”; that for `CC(C)NC(=S)NN=C1CCCCCCCCCCC1`, “inactive”; that for `CCOC(=O)C1=C(C)NC2=C(C(=O)CC(C)(C)C2)C1C` (stereo not drawn), “inactive”.
To `Ic1ccc2c(c1)Cc1ccccc1-2` belongs “inactive”.
`COc1ccc(C2=NN3C(C2)c2ccccc2OC32CCCC2)c(OC)c1` (stereo not drawn): the result was inactive.
To `CC(C)N(CCNS(=O)(=O)c1ccccc1)C(C)C` belongs “inactive”; to `CC(C)(C)NC(=O)NC(=O)COC(=O)C1(C)CC1(Cl)Cl` (stereo not drawn), “inactive”; to `Nc1c(C(=O)CSc2cc(F)ccc2F)c(=O)[nH]c(=O)n1C1CC1`, “inactive”.
The result for `O=C(COC(=O)CCNC(=O)NC12CC3CC(CC(C3)C1)C2)NCC(F)(F)F` reads “inactive”.
To `O=[N+]([O-])c1ccc(-c2c[n+](=O)c3c(n2[O-])CCCCC3)cc1` belongs “inactive”; to `COC(=O)CNC(=O)c1ccc([N+](=O)[O-])o1`, “inactive”.
Turning to `Cc1nc(SCC(=O)N2CCNC2=O)n(CC(C)C)c1C`, the outcome was inactive.
The result for `C(=N\n1c(-c2ccc(-c3ccccc3)cc2)csc1=NCCc1ccccc1)/c1ccccn1` reads “inactive [setting not given]”; that for `Clc1ccccc1C1Oc2ccccc2C2CC(c3ccc4c(c3)OCCO4)=NN21` (stereo not drawn), “inactive”.
With `c1ccc(C2=NNC(c3ccccc3)C2)cc1` (stereo not drawn), the outcome was inactive.
As for `C=CCN(CC=C)CC(=O)Nc1sc2c(c1C(N)=O)CCCC2`, the result was inactive.
For `O=C1NC(c2ccc3c(c2)OCO3)C(C(=O)c2ccccc2)C(O)(C(F)(F)F)N1` (stereo not drawn), the result was inactive.
Regarding `Nc1scc[n+]1Cc1cccc2cccnc12`, the outcome was inactive.
The result for `Brc1ccccc1C1N=C(c2ccccc2)NO1` (stereo not drawn) reads “inactive”.
The result for `NC(=O)NCCCC(=O)O` reads “inactive”; that for `COCCn1c(C)cc(C(=O)COC(=O)Cn2c(C)csc2=O)c1C`, “inactive”; that for `CC1CCN(C2=NS(=O)(=O)c3ccccc32)CC1`, “inactive”.
The result for `Oc1ccc(-c2onc3ccc(Cl)cc23)cc1` reads “inactive”; that for `C#CC(CC)(CC)NC(=O)CCc1nc2sc3c(c2c(=O)[nH]1)CCCC3`, “inactive”.
`O=C(CSc1nc2sc3c(c2c(=O)n1C1CCCC1)CCCC3)N1CCCC1`: the result was inactive.
As for `c1nc(N2CCN(c3ncnc4sc5c(c34)CCCC5)CC2)c2c3c(sc2n1)CCCC3`, the result was inactive.
To `c1ccc2c(c1)OCCOCCOCCOc1ccccc1OCCOCCO2` belongs “inactive”; to `CC(C)CC(NC(=O)NC1CCCCC1)C(=O)O` (stereo not drawn), “inactive”.
To `COC(=O)C(C)N` (stereo not drawn) belongs “inactive”; to `Cc1cc(C)c(C)c(S(=O)(=O)N(C)C2CCS(=O)(=O)C2)c1C` (stereo not drawn), “inactive”; to `Cn1nnc2c(=O)[nH]cc([N+](=O)[O-])c21`, “inactive”.
The result for `FC(F)(F)C(=NC1(C(Cl)(Cl)Cl)Oc2ccccc2O1)Nc1ccccn1` reads “inactive”; that for `Clc1ccc2nc(CSc3ccc4ccccc4c3)cn2c1`, “inactive”; that for `CCOC(=O)c1c(C)[nH]c(C(=O)OCC(=O)C(C)(C)C)c1C`, “inactive”.
For `Cc1ccc(C)n1-n1c(C)nc2sc3c(c2c1=O)CCCC3`, the result was inactive.
The result for `COc1cc(S(=O)(=O)n2c([N+](=O)[O-])cnc2C)ccc1Br` reads “inactive”; that for `S=C(NCC1CCCO1)NNc1ncnc2sc3c(c12)CCCC3` (stereo not drawn), “inactive”; that for `CC1CCC2(CC1)NC(=O)N(CC1CC1(Cl)Cl)C2=O` (stereo not drawn), “inactive”.
